Measurements: PubChem BioAssay
Results filed as inconclusive are left out. Calls of active or inactive are those of the source.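 Rule for the calls, unless noted: active = viability at or below 30% in both replicate assays; inconclusive = viability at or below 30% in just one of the two assays; inactive = the rest.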

What was measured:
[1] = Her2 expression decrease, cell viability multiplex – SKBR3 breast tumor cells, AlphaScreen, ATP viability, primary screen (AID 461;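 active = Her2 level under about 52% in both replicate screens, with viability over 70% of control, limit read from the data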;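 for Her2 level: lower value means less Her2 protein in the cells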;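 for viability: percent of carrier control wells set as 100% viability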); conditions: SKBR3 Her2 protein level, 18-24 h, measured here: SKBR3 viability, ATP luminescence, at 10 µM
[2] = molecular target: Receptor tyrosine-protein kinase erbB-2 (Homo sapiens) (UniProt P04626); assay: as above; conditions: 18-24 h, at 10 µM, stronger effect = lower value
[3] = reduced viability of SK-BR-3 breast cancer cells – cell-based, 24 h, human, pilot screen (AID 572;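 active = viability at or below 10% of carrier control in both of two separate runs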;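 note: compound exposure lasted between 18 and 24 h rather than exactly 24 h; 100% = carrier-treated control wells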); conditions: SK-BR-3 viability, CellTiter-Glo luminescence, at 10 µM, stronger effect = lower value
[4] = HUVEC growth inhibition – cell-based, human, primary screen (AID 575); conditions: HUVEC proliferation, CellTiter-Glo luminescence, 72 h; at 10 µM; stronger effect = lower value;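 note: 100% = median of untreated cell wells with 0.1% DMSO on each plate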
[5] = H69AR cell proliferation blockers – human, duplicate replicates, primary screen (AID 580;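 active = viability at or under a set limit in both replicates, limit being median viability minus 3 SD, cut at about 48% in these data, passing the limit was not always enough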;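 note: 100% = mean luminescence of untreated wells and 0% = no signal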); conditions: H69AR lung tumor cells viability, ATP luminescence, 72 h; at 10 µM; stronger effect = lower value
[6] = MRP1 drug-resistance reversers in H69AR cells – cell-based, doxorubicin co-treatment, pilot screen (AID 601;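 active = viability loss from added drug above about 55%, and viability with drug at most 40%, in both replicates, limit read from the data, passing the limit was not always enough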); conditions: CellTiter-Glo, 72 h, at 10 µM; for differential viability (reversal): stronger effect = higher value
[7] = yeast transport mutant growth inhibition pilot in 384-well plates, post-Golgi transport modulator project (AID 636; in the data active = inhibition above about 31%); conditions: absorbance 615 nm, about 18 h, stronger effect = higher value
[8] = growth suppression of yeast trafficking mutant, preliminary HTS, modulators of trafficking downstream of Golgi apparatus project, 1536-format plate, OD 615 nm (AID 637; in the data active = inhibition above about 30%); conditions: yeast transport mutant growth, absorbance 615 nm, 18 h; stronger effect = higher value
[9] = S. cerevisiae growth inhibition in permissive medium (OD615), pilot counter-assay for S. cerevisiae lifespan shortening project, permissive growth control (AID 705;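 active = growth inhibition above 25% in both replicates, a cutoff set 3 SD above the mean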); conditions: OD615, 24 h, at 10 µM, stronger effect = higher value
[10] = S. cerevisiae growth inhibition in restrictive medium, OD615, pilot screen, restrictive growth control, yeast lifespan reduction project (AID 706;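 active = growth inhibition above a set limit, 3 SD over mean compound inhibition, in both replicates, cut at about 43% in these data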;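 note: modified DeaD lifespan yeast strain shifted to restrictive glucose medium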); conditions: OD615, 48 h, at 10 µM, stronger effect = higher value
[11] = doxorubicin toxicity protection in MRP-1 cells – H69AR cells, CellTiter-Glo, duplicate, MRP-1 activator project, pilot screen (AID 807;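 active = viability increase at or above a cutoff of the median across tested compounds plus 3 SD, cut at about 8.5% in these data, passing the limit was not always enough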;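 note: compound pretreatment 18-22 h then 72 h combined with doxorubicin; 0% = doxorubicin alone and 100% = vehicle without doxorubicin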); conditions: H69AR viability with doxorubicin, CellTiter-Glo luminescence; at 10 µM; stronger effect = higher value
[12] = viability of HCT116 without oncogenic beta-catenin – human colon tumor cells, pilot screen (AID 823;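 active = cell viability at or below a set limit in both duplicate runs, the limit being the all-compound median minus 4 SD, cut at about 23% in these data, passing the limit was not always enough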;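 note: 0% = wells killed by 20 µM Hyamine and 100% = untreated DMSO cell wells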); conditions: HCT116 beta-catenin knockout viability, CellTiter-Glo, 60 h; at 10 µM; stronger effect = lower value
[13] = RAM pathway blockade in budding yeast – dse1pr::URA3 reporter, 5-FOA selection, pilot screen (AID 869;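 active = inhibition over a set limit, the all-compound mean plus 3 SD, in both replicate runs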;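 note: 0% = DMSO wells with no growth and 100% = 10 µM 1-NA-PP1 with full growth; RAM network block rescues cells from 5-FOA so hits raise OD615 growth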); conditions: S. cerevisiae dse1pr::URA3 5-FOA growth, OD615, 2 d; at 10 µM; stronger effect = higher value; strain carries analog-sensitive mutant Cbk1 kinase
[14] = RAM signaling pathway blockade in yeast – S. cerevisiae, Pdr1DBD-CYC8 efflux-inhibited sensitized strain, primary screen (AID 1298;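 active = RAM network inhibition above 8.4% in each of two replicates, 3 SD over the compound average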;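 note: 0% = DMSO untreated cells without growth and 100% = 10 µM 1-NA-PP1 full growth; higher means more yeast growth rescued from 5-FOA killing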); conditions: S. cerevisiae cbk1-as DSE1-URA3 strain, 5-FOA growth OD615, 2 d; at 50 µM; stronger effect = higher value
[15] = viability of PTEN-null HCT116 cells – cell-based, HCT116 clonal line, CellTiter-Glo, pilot screen (AID 824;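 active = viability at or below 27.92% in each of two runs, the all-compound median minus 4 SD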;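 note: 0% = 20 µM Hyamine control and 100% = vehicle cell control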); conditions: HCT116 PTEN-deleted viability, 60 h, at 10 µM, stronger effect = lower value
[16] = H69AR cells + 2 uM doxorubicin, measured here: viability with 2 uM doxorubicin, stronger effect = lower value
[17] = H69AR cells, compound alone cytotoxicity

Chain of Receptor tyrosine-protein kinase erbB-2 (Homo sapiens) (P04626 whole entry, looked up): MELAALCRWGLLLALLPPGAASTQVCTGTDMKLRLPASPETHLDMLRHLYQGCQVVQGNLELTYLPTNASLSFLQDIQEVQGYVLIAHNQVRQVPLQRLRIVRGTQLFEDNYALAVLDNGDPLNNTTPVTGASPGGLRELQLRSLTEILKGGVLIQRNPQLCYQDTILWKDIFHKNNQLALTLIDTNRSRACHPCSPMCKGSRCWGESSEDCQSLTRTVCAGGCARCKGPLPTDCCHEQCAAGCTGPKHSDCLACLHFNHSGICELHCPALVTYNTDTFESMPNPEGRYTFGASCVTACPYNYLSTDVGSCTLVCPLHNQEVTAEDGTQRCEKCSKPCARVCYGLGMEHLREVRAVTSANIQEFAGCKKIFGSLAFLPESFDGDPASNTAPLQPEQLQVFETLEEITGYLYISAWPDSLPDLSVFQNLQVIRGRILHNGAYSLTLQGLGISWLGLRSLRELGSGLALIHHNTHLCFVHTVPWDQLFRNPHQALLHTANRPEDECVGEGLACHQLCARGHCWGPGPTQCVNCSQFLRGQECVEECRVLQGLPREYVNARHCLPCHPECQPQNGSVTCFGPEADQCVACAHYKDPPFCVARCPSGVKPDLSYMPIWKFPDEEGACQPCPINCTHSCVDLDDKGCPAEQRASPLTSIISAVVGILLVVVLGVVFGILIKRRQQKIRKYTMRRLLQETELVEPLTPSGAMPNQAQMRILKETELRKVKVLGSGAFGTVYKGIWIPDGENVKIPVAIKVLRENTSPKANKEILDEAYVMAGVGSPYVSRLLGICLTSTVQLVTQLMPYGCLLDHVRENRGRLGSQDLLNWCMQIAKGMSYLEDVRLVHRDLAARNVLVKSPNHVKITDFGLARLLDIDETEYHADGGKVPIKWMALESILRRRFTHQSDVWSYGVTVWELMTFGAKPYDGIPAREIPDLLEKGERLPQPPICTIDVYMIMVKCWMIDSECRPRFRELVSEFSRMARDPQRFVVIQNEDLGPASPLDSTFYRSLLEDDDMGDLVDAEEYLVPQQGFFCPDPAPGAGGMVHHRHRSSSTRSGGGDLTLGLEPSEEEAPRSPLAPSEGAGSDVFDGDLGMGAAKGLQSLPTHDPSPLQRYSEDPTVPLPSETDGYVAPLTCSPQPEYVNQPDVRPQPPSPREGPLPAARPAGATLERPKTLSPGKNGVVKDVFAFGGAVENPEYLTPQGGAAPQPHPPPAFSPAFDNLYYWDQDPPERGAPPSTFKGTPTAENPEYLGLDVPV

N#Cc1c2n(c(=O)[nH]c1=O)CCCCC2
99.7%: viability [6, 16]
103%: viability [6, 17]
inactive: Her2 level [2] 92% | viability [3] 112% | viability [4] 96.2% | viability [5] 103% | differential viability (reversal) ([6]; H69AR cells + 2 uM doxorubicin) 3.5% | inhibition [7] -2.6% | inhibition [8] -7.46% | growth inhibition [9] -9.79% | growth inhibition [10] 1.1% | viability increase [11] 1.19% | viability [12] 99.5% | inhibition [13] -0.04% | RAM network inhibition [14] 6.34%
112%: viability [1]

COc1ccc(N(C)C(=O)CCS(=O)(=O)c2cccc3nonc23)cc1
96.5%: viability [1]
inactive: Her2 level [2] 85% | viability [3] 96.5% | viability [4] 94.9% | viability [5] 104% | differential viability (reversal) ([6]; H69AR cells + 2 uM doxorubicin) 14.5% | inhibition [7] -9.86% | inhibition [8] -0.95% | growth inhibition [9] -9.93% | growth inhibition [10] -8.78% | viability increase [11] -3.05% | viability [15] 89.6% | inhibition [13] 1.3% | RAM network inhibition [14] 4.67%
89.6%: viability [6, 16]
104%: viability [6, 17]

Clc1ss/c(=N\c2ccccn2)c1Cl
76.6%: viability [6, 17]
100%: viability [1]
inactive: Her2 level [2] 77% | viability [3] 100% | viability [4] 77.8% | viability [5] 76.6% | differential viability (reversal) ([6]; H69AR cells + 2 uM doxorubicin) 4.38% | inhibition [7] -9.18% | inhibition [8] 2.06% | growth inhibition [9] 3.12% | growth inhibition [10] 19.3% | viability increase [11] -5.42% | viability [15] 96.8% | inhibition [13] 1.77% | RAM network inhibition [14] 3.89%
72.3%: viability [6, 16]

CC(=O)NCC(=O)N(Cc1ccco1)C1(C(=O)NC2CCCCC2)CCCCC1
90.9%: viability [6, 17]
inactive: Her2 level [2] 93% | viability [3] 140% | viability [4] 103% | viability [5] 90.9% | differential viability (reversal) ([6]; H69AR cells + 2 uM doxorubicin) 2.67% | inhibition [7] -9.59% | inhibition [8] 2.7% | growth inhibition [9] -7.64% | growth inhibition [10] 2.32% | viability increase [11] -5.15% | viability [15] 90% | inhibition [13] 2.22% | RAM network inhibition [14] -0.72%
140%: viability [1]
88.3%: viability [6, 16]

CCOc1ccc(-c2nnc3sc(-c4c(OC)cccc4OC)nn23)cc1
84.8%: viability [6, 16]
inactive: Her2 level [2] 84% | viability [3] 126% | viability [4] 86.5% | viability [5] 86.2% | differential viability (reversal) ([6]; H69AR cells + 2 uM doxorubicin) 1.34% | inhibition [7] -5.87% | inhibition [8] 10.5% | growth inhibition [9] -0.61% | growth inhibition [10] 8.15% | viability increase [11] -5.89% | viability [15] 71.3% | inhibition [13] 2.04% | RAM network inhibition [14] 4.81%
86.2%: viability [6, 17]
126%: viability [1]

O=C1CCCC2=C1C(c1cccs1)n1nc(SCc3ccccc3F)nc1N2 (stereo unspecified)
81.7%: viability [6, 17]
85%: viability [1]
inactive: Her2 level [2] 99.5% | viability [3] 85% | viability [4] 65.5% | viability [5] 81.7% | inhibition [7] -0.27% | inhibition [8] 10.2% | growth inhibition [9] -6.56% | growth inhibition [10] -6.42% | viability increase [11] -5.19% | viability [15] 68.4% | inhibition [13] 1.23% | RAM network inhibition [14] 3.02%
active: differential viability (reversal) ([6]; H69AR cells + 2 uM doxorubicin) 66.1%
15.6%: viability [6, 16]

O=C(CCS(=O)(=O)c1cccc2nsnc12)NCc1ccccc1
106%: viability [6, 17]
inactive: Her2 level [2] 116% | viability [3] 93.5% | viability [4] 91.2% | viability [5] 106% | differential viability (reversal) ([6]; H69AR cells + 2 uM doxorubicin) 17.4% | inhibition [7] -3.01% | inhibition [8] -4.6% | growth inhibition [9] -12.7% | growth inhibition [10] -4.2% | viability increase [11] -2.9% | viability [15] 105% | inhibition [13] 1.31% | RAM network inhibition [14] 1.65%
88.9%: viability [6, 16]
93.5%: viability [1]

CCCCOC(=O)c1[nH]c2c(c1C)C(=O)CC(c1cc(OC)c(OC)c(OC)c1)C2 (stereo unspecified)
inactive: Her2 level [2] 74.5% | viability [3] 89% | viability [4] 77.4% | viability [5] 72.4% | differential viability (reversal) ([6]; H69AR cells + 2 uM doxorubicin) 0.9% | inhibition [7] 0.38% | inhibition [8] -3.33% | growth inhibition [9] -13% | growth inhibition [10] -18.8% | viability increase [11] 1.17% | viability [15] 56.6% | inhibition [13] 1.75% | RAM network inhibition [14] 3.15%
89%: viability [1]
71.5%: viability [6, 16]
72.4%: viability [6, 17]

CC1(C)CC(=O)CC(C2(O)C(=O)N(Cc3ccccc3)c3ccccc32)O1 (stereo unspecified)
56.7%: viability [6, 16]
44%: viability [6, 17]
active: viability [5] 44%
99.5%: viability [1]
inactive: Her2 level [2] 82.5% | viability [3] 99.5% | viability [4] 78.3% | differential viability (reversal) ([6]; H69AR cells + 2 uM doxorubicin) -12.7% | inhibition [7] 1.2% | inhibition [8] -4.75% | growth inhibition [9] -7.38% | growth inhibition [10] 4.87% | viability increase [11] -5.63% | viability [15] 44.2% | inhibition [13] 1.98% | RAM network inhibition [14] 1.36%

COc1ccc(C2C(C(=O)N3CCCC3)c3cc(OC)c(OC)cc3C(=O)N2C)cc1 (stereo unspecified)
inactive: Her2 level [2] 85.5% | viability [3] 88.5% | viability [4] 94.3% | viability [5] 102% | differential viability (reversal) ([6]; H69AR cells + 2 uM doxorubicin) 0.95% | inhibition [7] -7.95% | inhibition [8] -0.63% | growth inhibition [9] -8.59% | growth inhibition [10] -0.445% | viability increase [11] -1.15% | viability [15] 92.8% | inhibition [13] 0.655% | RAM network inhibition [14] 5.28%
102%: viability [6, 17]
88.5%: viability [1]
101%: viability [6, 16]

Cc1ccc(N(C(=O)C2CCC(=O)N2)C2(C(=O)NC3CCCCC3)CCCCC2)cc1 (stereo unspecified)
inactive: Her2 level [2] 99% | viability [3] 110% | viability [4] 108% | viability [5] 98.4% | differential viability (reversal) ([6]; H69AR cells + 2 uM doxorubicin) 3.47% | inhibition [7] -0.55% | inhibition [8] -0.79% | growth inhibition [9] -9.55% | growth inhibition [10] -6.46% | viability increase [11] -2.37% | viability [15] 92.9% | inhibition [13] 2.28% | RAM network inhibition [14] 1.79%
94.9%: viability [6, 16]
98.4%: viability [6, 17]
110%: viability [1]
